Bioassay records deposited in PubChem BioAssay by Broad Institute.
RAD52 inh – RAD52 DNA annealing inhibitors, primary screen, biochemical, FRET, single point, set 2; recombinant RAD52 DNA annealing, FRET fluorescence; inhibition, % at 18.7 µM; 360,000 tested, 0.46% active;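 active = every replicate showing at least 50% inhibition; inconclusive = mean inhibition at least 50% but not in every replicate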
dFosB activator – activators of delta FosB homodimer, primary screen, biochemical, fluorescence polarization, TAMRA-CDK5 oligo, single point. Protein FosB (Mus musculus), P13346. purified delta FosB; percent of positive-control signal above neutral wells. activation, % at 25 µM. 340,000 tested, 0.99% active. AID 493131, 2011;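 active = mean activation above about 17%, with every replicate also reaching it, limit read from the data, passing the limit was not always enough; inconclusive = only one of the two conditions met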
DENV2 CPE – inhibitors of DENV2 cytopathic effect, primary screen, cell-based, plate reader, single concentration | DENV2-infected cells, cytopathic effect rescue | CPE inhibition, % at 9.99 µM | 350,000 tested, 1.7% active; in the data active = CPE inhibition above about 20%, passing the limit was not always enough; inconclusive = no clear call, values can overlap the other calls; tested in BHK-21 cells;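 also: 0% = median of neutral control wells and 100% = median of positive control wells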
GSIS activator – GLuc luminescence reporter in INS-1E cells, primary screen for activators of glucose-dependent secretion of insulin; INS-1E GLuc reporter insulin secretion, 2-3 h; activation, % at 16.6 µM; 370,000 tested, 0.61% active;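 active = lowest replicate activation of at least 40%, so every replicate reaches that level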;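 also: 0% = median of neutral control wells and 100% = median of IBMX positive control wells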
RAD54 inh – inhibitors of human RAD54 branch migration, primary screen, biochemical, fluorescence, single point | RAD54 Holliday junction branch migration, FAM/BHQ fluorescence | inhibition, % at 10.4 µM | 360,000 tested, 0.14% active | AID 602329, 2012;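 active = mean normalized replicate activity at least 40 and at least half of replicates scoring 40 or more; inconclusive = only one of the two criteria met; inactive = mean below 40 and under half of replicates reaching 40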;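 also: 0% = median of neutral control wells and 100% = median of positive control wells; inhibitors cause a drop in the FAM fluorescence signal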
AF4-AF9 inh – inhibitors of AF4 peptide binding to AF9, primary screen, biochemical, AlphaScreen, biotin-AF4 peptide, FLAG-AF9, single point; inhibition, % at 10 µM; 350,000 tested, 0.47% active;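 active = every replicate reaching a set inhibition limit, whatever the replicate mean, cut at about 25% in these data; inconclusive = mean inhibition reaches that limit but some replicates miss it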;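 also: 0% = plate neutral control median and 100% = total signal loss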
Target sequence (P42568 whole entry, looked up): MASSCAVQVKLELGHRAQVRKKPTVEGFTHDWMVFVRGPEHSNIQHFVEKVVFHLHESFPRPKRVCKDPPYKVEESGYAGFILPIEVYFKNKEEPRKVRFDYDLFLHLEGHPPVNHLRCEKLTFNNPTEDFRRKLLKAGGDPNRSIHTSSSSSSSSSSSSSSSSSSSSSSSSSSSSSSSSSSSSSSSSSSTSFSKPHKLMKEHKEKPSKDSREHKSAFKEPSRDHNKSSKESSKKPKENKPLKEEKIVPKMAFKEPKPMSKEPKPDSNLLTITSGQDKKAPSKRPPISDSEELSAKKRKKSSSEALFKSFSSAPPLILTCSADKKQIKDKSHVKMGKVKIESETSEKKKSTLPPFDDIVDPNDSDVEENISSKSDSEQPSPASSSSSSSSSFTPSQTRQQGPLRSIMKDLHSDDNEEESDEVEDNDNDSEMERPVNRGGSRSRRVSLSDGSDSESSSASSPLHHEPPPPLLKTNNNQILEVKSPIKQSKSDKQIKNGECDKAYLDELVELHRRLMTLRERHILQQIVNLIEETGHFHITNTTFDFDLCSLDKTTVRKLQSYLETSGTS
DNA binding – DNA binding of candidate compounds, dose response, artefact control for RAD54 inhibitor project, biochemical, fluorescence polarization, cherry-pick; shares compounds with RAD54 inh; Acridine orange-DNA displacement, 20 min; AC50, µM (series often up to 35 µM), without a hit: top-dose activity change, negative = DNA binding; 460 tested, 8% active;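 active = signal drop giving an AC50 within twice the top valid tested concentration of each sample, actives reach about 35 µM in these data; inactive = activity opposite to expected, plus the rest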;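 also: polarization loss reports compound binding to salmon sperm DNA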
* hit, by the source's call; i = inactive; ? = inconclusive; . = no result shown. Rows were chosen to be rich in hits. Some 3.1% of all compounds tested hit in one or more screens of this group.

SMILES	RAD52 inh	dFosB activator	DENV2 CPE	GSIS activator	RAD54 inh	AF4-AF9 inh	DNA binding
COc1ccc(S(=O)(=O)N(C)C[C@H]2OCCCC[C@H](C)Oc3ccc(NC(=O)Nc4ccc(C(F)(F)F)cc4)cc3C(=O)N([C@@H](C)CO)C[C@H]2C)cc1	-13.0	.	9.8	-0.5	-1.0	-16.5	.
OCC[C@@H]1C[C@H](O)[C@@H](O)[C@@]2(CCc3ccccc3CO2)O1	-11.3	5.8	6.8	-2.3	-0.4	-2.1	.
CC(=O)c1ccc(S(=O)(=O)Nc2cc3c(cc2C(C)=O)OCO3)cc1	-9.6	4.3	2.3	-1.5	2.2	-0.6	.
COc1cc(OC)cc(C(=O)Nc2cccnc2)c1	-0.7	-11.4	-0.8	11.2	.	-0.3	.
CCOC(=O)[C@@H]1[C@H]2COc3ccc(Br)cc3[C@@H]2N2C(=O)N(c3cccc(Cl)c3)C(=O)[C@]12C	0.7	1.4	-3.8	1.4	1.8	3.3	.
COc1ccc2nc(C)cc(Nc3ccc(C)cc3)c2c1	36.3	8.3	12.1	7.2	57.0*	1.3	15.5%
CC(C)NC(=O)Nc1ccc2c(c1)C(=O)N([C@@H](C)CO)C[C@@H](C)[C@H](CN(C)C(=O)Nc1ccc3c(c1)OCO3)OCCCC[C@@H](C)O2	15.1	.	-3.5	3.8	-5.6	-1.6	.
CCC(C)NC(=O)CSc1ncnc2sccc12 (stereo not drawn)	-0.5	-3.3	-5.0	-9.3	-6.5	-0.5	.
Cc1nc2ccccc2c2oc(C(=O)N3CCC(N4CCCCC4)CC3)cc12	.	-12.9	.	.	67.1*	.	-5.1%
C[C@@H]1CN([C@H](C)CO)C(=O)c2cc(C#CCN(C)C)cnc2O[C@H]1CN(C)C(=O)NC1CCCCC1	-3.0	.	?	8.1	-3.1	-3.1	.
O=c1c2ccccc2sc2ccc(NCCCN3CCOCC3)cc12	-7.1	-7.2	1.7	-3.1	50.8*	14.1	-28.9%
C[C@@H]1CCCCO[C@@H](CN(C)CC2CCCCC2)[C@H](C)CN([C@H](C)CO)C(=O)c2cc(NC(=O)CCC(F)(F)F)ccc2O1	.	.	.	0.1	14.6	.	.
O=C(c1cccc(C(F)(F)F)c1)N1CCCC1	-12.7	-1.8	2.7	-14.1	.	7.4	.
CCN(CC)CC(=O)Nc1cc(N(C)C)nc2ccccc12	31.1	-10.0	6.6	-13.1	51.3*	-6.4	-2.7%
CO[C@@H]1CN(C)C(=O)c2cc(NC(=O)Nc3cccc(F)c3)ccc2OC[C@@H](C)NC[C@@H]1C	5.3	.	6.1	2.8	-6.1	0.1	.
CO[C@@H]1CN(C)C(=O)c2ccc(NC(=O)c3ccc(Oc4ccccc4)cc3)cc2OC[C@@H](C)NC[C@H]1C	47.7	.	3.5	16.3	-7.8	12.0	.
c1ccc(Nc2nc(NCC3CCCO3)c3ccccc3n2)cc1 (stereo not drawn)	6.6	-9.0	1.3	-7.7	24.0	5.6	.
CO[C@H]1CC[C@H]2CCOc3ccc(C#N)cc3C(=O)N(C)C[C@@H](OC)[C@H](C)C(=O)N(C)C[C@@H]1O2	-14.6	.	-1.2	13.5	-1.8	2.8	.
Cc1cccc(C(O)c2ncc(-c3ccccc3Cl)[nH]2)c1C (stereo not drawn)	-2.5	.	1.3	.	1.6	-1.4	.
COc1ccc(S(=O)(=O)Nc2ccc3c(c2)C(=O)N([C@@H](C)CO)C[C@@H](C)[C@@H](CN(C)Cc2ccc4c(c2)OCO4)OCCCC[C@@H](C)O3)cc1	30.6	.	-3.7	-28.3	-1.9	5.8	.
OC1CCCN(Cc2c3ccccc3cc3ccccc23)C1 (stereo not drawn)	.	?	.	.	93.1*	.	i
Cc1c(O)c(CN(C)C)cc2c1oc(=O)c1ccccc12	25.7	1.0	-0.9	31.7	?	4.3	7.5%
Cc1ccc(OCC(O)CN2CCN(c3ccccn3)CC2)c(C)c1 (stereo not drawn)	0.4	-6.9	.	-11.3	.	-15.0	.
CCCn1c(=N)c(C(=O)NC2CCCC2)cc2c(=O)n3cccc(C)c3nc21	.	2.4	.	.	8.8	.	.
O=C(CS(=O)(=O)c1ccccc1)Nc1ccc(Br)cn1	.	-0.5	.	18.7	?	.	8.1%
SMILES	RAD52 inh	dFosB activator	DENV2 CPE	GSIS activator	RAD54 inh	AF4-AF9 inh	DNA binding
CCC(=O)N(C)C[C@H]1Oc2cc(C#CC3CCCC3)ccc2S(=O)(=O)N([C@@H](C)CO)C[C@@H]1C	2.6	.	17.4	-28.0	-3.8	8.0	.
COc1cc2ccccc2cc1C(=O)Nc1sc2c(c1C(N)=O)CCN(C(C)C)C2	-16.0	-14.9	13.0	.	81.4*	1.3	-22.8%
CO[C@H]1CC[C@H]2CCOc3c(C#N)cccc3C(=O)N(C)C[C@H](C)C(=O)N(C)C[C@@H]1O2	1.8	.	-0.6	2.9	0.3	-7.8	.
O=C(C[C@H]1C=C[C@H](NC(=O)C2CCC2)[C@H](CO)O1)NCC1CC1	4.1	.	-5.5	8.7	0.3	-1.9	.
Cc1nnc(NC(=O)CSc2nnc(CC(=O)Nc3ccccc3Cl)n2C)s1	-18.7	-7.9	5.3	2.6	.	1.0	.
O=C(Cn1cnc2c(OCc3ccccc3)ncnc21)NCC1CCCO1 (stereo not drawn)	-7.6	0.0	3.1	3.7	4.4	-0.3	.
Cc1cccc(-c2ccc(C3[C@@H]4CN(C(=O)C5CCCC5)C[C@H]3N4)cc2)c1 (stereo partly drawn)	41.9	.	11.6	10.3	.	9.8	.
CN1CCCC1CCNc1ccc2sc3ccccc3c(=O)c2c1 (stereo not drawn)	-1.6	14.2	27.4*	11.7	56.3*	26.3*	-16.1%
Cc1ccnc(Nc2nc(-c3sc(C)nc3C)cs2)c1	-15.3	-16.7	-9.3	-10.6	?	5.7	-4.5%
CCC(=O)N1CC2(C1)[C@H](c1ccccc1)[C@@H](CO)N2CC1CCOCC1	-1.2	.	16.9	13.7	.	-1.0	.
Cn1c(C(=O)NCCCN2CCc3ccccc3C2)cc2c(=O)n(C)c3ccccc3c21	20.0	-20.4	-1.3	5.9	19.2	3.8	.
C[C@H](CO)N1C[C@H](C)[C@@H](CN(C)C)Oc2ccc(NC(=O)Cc3cn(C)c4ccccc34)cc2CC1=O	-3.9	.	-1.9	13.5	17.7	2.7	.
C[C@H]1CN([C@@H](C)CO)C(=O)Cc2cc(NS(=O)(=O)c3cn(C)cn3)ccc2O[C@@H]1CN(C)Cc1ccncc1	2.6	.	-4.2	17.5	2.2	-1.6	.
COc1ccc(OC)c2c(C)cc(NCCN3CCOCC3)nc12	.	9.2	.	9.1	53.8*	.	-9.9%
C[C@@H]1CN([C@H](C)CO)C(=O)c2cc(/C=C/c3ccccc3)cnc2O[C@@H]1CN(C)C(=O)c1ccccc1	16.1	.	-6.2	-22.6	3.6	3.7	.
C[C@@H]1CN([C@H](C)CO)C(=O)Cc2cc(N(C)C)ccc2O[C@H]1CN(C)Cc1ccc(Cl)c(Cl)c1	.	.	.	-15.6	.	.	.
CCOC(=O)c1[nH]c2cc3c(cc2c1CCCN1C(=O)c2ccccc2C1=O)OCCO3	.	-5.6	.	.	?	.	5.5%
COc1ccc(-c2noc3c2-c2nc(-c4ccccc4)sc2CC3)cc1	-31.7	-12.2	-2.8	2.4	3.6	-11.0	.
Oc1ccc(Nc2ccnc3cc(Cl)ccc23)cc1	-4.2	?	-1.4	7.3	58.0*	0.9	-11.8%
